The values below come from PubChem BioAssay (NCATS).

A number with no mark means an inactive call. For some assays here: Potency and affinity values are given separately. The source made the active and inactive calls.

The conditions of assay [1]: Ebola virus entry assay, green fluorescence channel.
For assay [2] the following is noted: Ebola virus entry assay, blue channel fluorescence.
For assay [3] the following is noted: Ebola virus entry assay, green fluorescence channel. This is another data set of the same source.
The conditions of assay [4]: Ebola virus entry assay, ratio channel readout.
For assay [5] the following is noted: Ebola virus entry assay, blue channel fluorescence. This is another data set of the same source.
For assay [6] the following is noted: Ebola virus entry assay, ratio channel.
The conditions of assay [7]: Ebola virus entry assay, reporter ratio channel; AC50: Channel type: primary unless noted; outcome: Channel type: primary unless noted.
For assay [8] the following is noted: Ebola virus entry cell assay, ratio channel.
For assay [9] the following is noted: Ebola virus entry assay, green channel fluorescence.
The conditions of assay [10]: Ebola virus entry assay, blue channel fluorescence. This is another data set of the same source.
For assay [11] the following is noted: Ebola virus entry assay, blue channel (ratio component).
For assay [12] the following is noted: Ebola virus entry reporter assay, green channel fluorescence. (Reporter assays use an easily measured gene product as a stand-in for the process of interest.)
For efficacy in this document: 0% is about no effect.

As to `OCCN(CCO)c1nc(N2CCCCC2)c2nc(N(CCO)CCO)nc(N3CCCCC3)c2n1`, in assay [1], the efficacy was 489%. In addition, the compound was classed as inactive in [2], in assay [4], in assay [5], in assay [6], in assay [7] and in assay [8]. Also, the half-maximal activity concentration (AC50) in [3] was 25.1 µM (active).
Consider `O=C1c2c(O)ccc(O)c2C(=O)c2c(NCCNCCO)ccc(NCCNCCO)c21`, for which, in assay [1], the efficacy was -106%. Besides, the half-maximal activity concentration (AC50) in assay [2] is 5.01 µM (active); in [5], 12.6 µM (active); in assay [6], 7.94 µM (active); in [7] it was 7.94 µM (active); in [8], 5.01 µM (active). Besides, the outcome in [3] and in assay [4] was inactive.
Regarding `CN1CCN(C2=Nc3ccccc3Oc3ccc(Cl)cc32)CC1`, the efficacy in assay [1] was 112%. The outcome in assay [2], in assay [3], in assay [4] and in [8] was inactive. Moreover, the half-maximal activity concentration (AC50) is 39.8 µM (active) in assay [5], 31.6 µM (active) in assay [6] and 31.6 µM (active) in assay [7].
Consider `CN(C)C(=O)C(CCN1CCC(O)(c2ccc(Cl)cc2)CC1)(c1ccccc1)c1ccccc1`, for which the efficacy in [1] was -226%. Also, the AC50 in [2] was 11.2 µM (active); in [5], 3.16 µM (active); in assay [6], 2.51 µM (active); in [7], 2.51 µM (active); in assay [8], 11.2 µM (active). Further, the call in assay [3] and in [4] was inactive.
Turning to `CC(CN(C)C)CN1c2ccccc2CCc2ccccc21` (centres undefined), the efficacy in [1] was 31.5%. Moreover, the call in [2] and in [3] was inactive. In addition, the half-maximal activity concentration (AC50) is 14.1 µM (active) in assay [4]; 7.94 µM (active) in assay [5]; 6.31 µM (active) in [6]; 6.31 µM (active) in assay [7]; 14.1 µM (active) in [8].
In the case of `CN1CCN(CCCN2c3ccccc3Sc3ccc(Cl)cc32)CC1`, the efficacy in [1] was -144%. In addition, the outcome in [2], in assay [3] and in [4] was inactive. Further, the AC50 was 7.08 µM (active) in assay [5], 3.98 µM (active) in assay [6], 3.98 µM (active) in [7] and 14.1 µM (active) in assay [8].
As for `COc1ccc([C@@H]2Sc3ccccc3N(CCN(C)C)C(=O)[C@@H]2OC(C)=O)cc1`, the efficacy in assay [1] was 53.7%. Further, the call in [2], in assay [3], in assay [4] and in [8] was inactive. Moreover, the AC50 is 28.2 µM (active) in assay [5], 25.1 µM (active) in assay [6] and 25.1 µM (active) in [7].
Regarding `CCCN(CCc1cccs1)[C@H]1CCc2c(O)cccc2C1`, in assay [1], the efficacy is -47.6%. The compound was classed as inactive in [2], in assay [3] and in assay [4]. Besides, the concentration at half-maximal activity (AC50) in assay [5] is 25.1 µM (active); in [6], 25.1 µM (active); in assay [7], 25.1 µM (active); in assay [8], 15.8 µM (active).
In the case of `O[C@@H](c1cc(C(F)(F)F)nc2c(C(F)(F)F)cccc12)[C@H]1CCCCN1`, the efficacy in assay [1] was -219%. Moreover, the AC50 in assay [2] was 7.94 µM (active); in assay [4], 5.63 µM (active); in assay [5], 1.58 µM (active); in assay [6], 1.58 µM (active); in assay [7], 1.58 µM (active); in assay [8] it was 5.62 µM (active). Also, in assay [3], the compound was classed as inactive.
For `CC(C)NCC(O)COc1ccc(CCOCC2CC2)cc1` (centres undefined), the efficacy in assay [1] is 65%. Moreover, the compound was classed as inactive in [2], in [3] and in assay [4]. Moreover, the AC50 is 14.1 µM (active) in assay [5], 11.2 µM (active) in assay [6], 11.2 µM (active) in assay [7] and 15.8 µM (active) in assay [8].
On to `CCc1nn(CCCN2CCN(c3cccc(Cl)c3)CC2)c(=O)n1CCOc1ccccc1`, for which the efficacy in [1] is 111%. Also, the result in assay [2], in [3] and in assay [4] was inactive. In addition, the AC50 in [5] is 39.8 µM (active); in assay [6], 31.6 µM (active); in assay [7], 31.6 µM (active); in [8] it was 22.4 µM (active).
With `COc1cc2nc(N3CCN(C(=O)c4ccco4)CC3)nc(N)c2cc1OC`, the efficacy in assay [1] was 75.4%. Also, the compound was classed as inactive in assay [2], in assay [3] and in assay [4]. Further, the half-maximal activity concentration (AC50) is 15.8 µM (active) in assay [5], 12.6 µM (active) in [6], 12.6 µM (active) in assay [7] and 12.6 µM (active) in assay [8].
Consider `OCCN1CCN(CCCN2c3ccccc3Sc3ccc(Cl)cc32)CC1`, for which the efficacy in assay [1] was 88.4%. Also, the concentration at half-maximal activity (AC50) in [2] was 6.31 µM (active); in [4], 5.63 µM (active); in assay [5], 2.82 µM (active); in assay [6] it was 2.24 µM (active); in [7], 2.24 µM (active); in [8], 5.62 µM (active). For the same compound, the compound was classed as inactive in assay [3].
With `CN(C)c1cc(NC(=O)CNC(C)(C)C)c(O)c2c1C[C@@H]1C[C@H]3[C@H](N(C)C)C(=O)C(C(N)=O)=C(O)[C@@]3(O)C(=O)C1=C2O`, the efficacy in [1] was 47.7%. Also, the compound was classed as inactive in [2], in assay [3], in [4] and in [8]. Besides, the concentration at half-maximal activity (AC50) in [5], in [6] and in [7] was 8.91 µM (active) throughout.
For the compound `CNCC[C@@H](Oc1ccccc1C)c1ccccc1`, the efficacy in assay [1] is 103%. Moreover, the outcome in assay [2], in [3] and in assay [4] was inactive. The AC50 was 10 µM (active) in assay [5], 10 µM (active) in assay [6], 10 µM (active) in [7] and 17.8 µM (active) in [8].
`Clc1ccc2c(c1)C(N1CCNCC1)=Nc1ccccc1O2`: in [1], the efficacy is 94.9%. The concentration at half-maximal activity (AC50) was 14.1 µM (active) in assay [2]; 12.6 µM (active) in assay [4]; 14.1 µM (active) in [5]; 10 µM (active) in [6]; 10 µM (active) in assay [7]; 12.6 µM (active) in assay [8]. In addition, the result in assay [3] was inactive.
As for `CC1(C)S[C@@H]2[C@H](NC(=O)C(C(=O)O)c3ccccc3)C(=O)N2[C@H]1C(=O)O` (some centres undefined), in assay [1], the efficacy was 26%. Besides, the compound was called inactive in [2], in assay [3], in assay [4], in assay [5], in assay [9] and in assay [10]. Moreover, the outcome in assay [7], in [11] and in [8] was inactive.
As to `CO/N=C(\C(=O)N[C@@H]1C(=O)N2C(C(=O)O)=C(CSc3nc(=O)c(O)nn3C)CS[C@H]12)c1csc(N)n1`, the efficacy in assay [1] is 11.1%. Besides, the compound was classed as inactive in [2], in assay [3], in [4], in [5], in assay [9] and in [10]. The result in [7], in assay [11], in [12] and in assay [8] was inactive.

A word on the AC50: it is the concentration giving half of the maximal activity seen.
